# Bioassay records as filed in PubChem.
# AHR act: AHR activators, primary screen, cell-based, luminescence, luciferase reporter, human | activation, % at 5 µM | AHR-responsive luciferase reporter cells | 320,000 tested, 2.5% active | AID 2796, 2010 | Aryl hydrocarbon receptor (Homo sapiens), P35869; in the data active = activation above about 47%;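 note: 0% = vehicle wells and 100% = reference agonist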
# HSF1 inh: HSF1 inhibitors in luciferase reporter cells, primary screen, cell-based, NIH3T3, luminescence; NIH3T3-HGL HSE-luciferase, MG132-induced, luminescence 8 h; hits give low values; activity change, negative = inhibition, % at 7.5 µM (by protocol); 300,000 tested, 0.77% active; AID 2098, 2009;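 active = more than half of replicate wells show activity change below -50%, luminescence cut by over half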;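 note: luciferase reports HSF-1 transcriptional activity via heat shock element; 0% = median of DMSO wells and -100% = zero luminescence signal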
# HSP90 refold inh: HSP90 inhibitors, primary screen, cell lysate, luminescence; Rabbit reticulocyte lysate, luciferase refolding luminescence, 3 h; 290,000 tested, 0.91% active; inhibition, % at 5.6 µM; Heat shock protein HSP 90 (rabbit reticulocyte lysate; luciferase refolding);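 active = inhibition above the screen-wide mean plus 3 SD, computed separately per campaign, cut at about 16% in these data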;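 note: 0% = DMSO wells and 100% = 60 µM geldanamycin wells; inhibitors lower the luminescence because luciferase stays unfolded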
# NR0B1 inh: DAX1 (NR0B1) inhibitors, primary screen, cell-based, HEK293, Gal4-DAX1, luciferase luminescence; Nuclear receptor subfamily 0 group B member 1 (Homo sapiens), P51843; HEK293 Gal4-DAX1 luciferase reporter; inhibition, % at 6.75 µM; 340,000 tested, 0.99% active; AID 504766, 2011;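 active = inhibition above the mean over all tested compounds plus 3 SD, cut at about 4.2% in these data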;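 note: 0% = DAX1-transfected cells with DMSO and 100% = empty-vector control cells with DMSO; inhibition shows as a rise in luminescence from relieved DAX1 repression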
# Target sequence (P51843 207-470 limits assumed): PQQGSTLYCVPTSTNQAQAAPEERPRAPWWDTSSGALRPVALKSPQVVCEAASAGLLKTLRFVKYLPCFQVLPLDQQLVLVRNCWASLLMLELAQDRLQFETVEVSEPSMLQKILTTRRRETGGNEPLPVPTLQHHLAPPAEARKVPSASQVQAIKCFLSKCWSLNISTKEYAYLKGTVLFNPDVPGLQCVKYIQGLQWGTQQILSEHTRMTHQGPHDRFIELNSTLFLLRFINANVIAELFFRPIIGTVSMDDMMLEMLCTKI
# FXN GAA850 act: FXN promoter activators, primary screen, cell-based, luciferase luminescence, HEK293 lucGAA850. activation, % at 6 µM. 360,000 tested, 0.56% active. HEK293 lucGAA850 FXN promoter luciferase reporter, 24 h; percent of 10 µM SAHA response;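 active = activation above the average of all compounds screened plus 3 SD, cutoff fixed separately per campaign, cut at about 7.5% in these data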;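 note: 0% = DMSO wells and 100% = 10 µM SAHA wells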
# HSF-1 act: HSF-1 activators, primary screen, NIH3T3-HGL cells, MG132 stress, luminescence, single point; activation, % at 9 µM; 300,000 tested, 1.7% active; NIH3T3-HGL HSF-1 luciferase reporter, 8 h; 100% = twice DMSO control signal;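 active = mean replicate activation of at least 50% with a set share of replicates each reaching 50%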;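 note: 0% = median of the neutral control wells and 100% = twice that signal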
# The depositor's hits bear a star; / = no result shown. Shown are actives, neighbours in structure and some others; about 5.9% of the full set was active somewhere.
SMILES,AHR act,HSF1 inh,HSP90 refold inh,NR0B1 inh,FXN GAA850 act,HSF-1 act
Fc1cccc(Cc2noc(CN3CCCCC3CCc3ccccn3)n2)c1 (stereo not given),4.1,-2.3,1.7,-1.8,1.6,7.7
COc1ccc(C(O)c2ncc(-c3ccccc3Cl)[nH]2)cc1 (stereo not given),/,/,/,/,-2.8,/
CC(C)CCC[C@@H](C)[C@H]1CC[C@H]2[C@@H]3C(=O)C=C4C[C@@H](O)CC[C@]4(C)[C@H]3CC[C@]12C,-0.9,-0.9,/,0.8,0.4,-10.8
COc1cccc(CNC(=O)c2ccc3c(c2)N(C)CCS3)c1OC,55.5*,8.4,2.4,1.1,0.6,12.6
C=CCc1cccc(/C=N/NC(=O)c2ccccc2Br)c1O,24.5,6.1,-4.0,0.1,-0.3,2.9
COc1cc(/C=N/NC(=O)c2csc3c2CCCC3)ccc1OCCN1CCOCC1,-0.5,-10.7,-1.1,0.1,2.1,-15.0
Cc1ccccc1Cn1cc(NC(=O)c2cc(-c3ccco3)on2)cn1,56.6*,0.9,1.4,-3.0,2.7,19.4
CCOC(CCNC(=O)c1cn(CCOC)c(=O)c2c1c1ccccc1n2C)OCC,16.8,2.7,1.7,-1.3,-0.7,5.8
CC(C)CCNCC(=O)NC(c1ccccc1)c1ccccc1,0.4,/,-2.7,-0.1,0.6,/
CC1(C(=O)Nc2cnc3ccccc3c2)CCN1Cc1ccc(-c2ccccc2)o1 (stereo not given),/,/,/,/,1.2,/
COc1ccc(N2COC3c4cccc5cccc(c45)C32)cc1 (stereo not given),30.1,-5.2,11.7,-0.3,3.6,0.1
O=C(c1ccc(Cl)cc1)c1ccc(Oc2cc(NN3CCCCC3)c([N+](=O)[O-])cc2[N+](=O)[O-])cc1,-0.6,4.4,-1.4,0.6,-1.2,33.5
O=C(O)C1CC=CCC1C(=O)Nc1ccc(F)c(F)c1 (stereo not given),-2.5,-1.9,-3.1,0.2,2.6,5.7
CCOc1ccc(C2N(c3cc(Cl)ccc3OC)C(=O)C3CCCN32)cc1OC (stereo not given),6.5,-3.6,-3.0,5.4*,0.5,-7.5
Cn1cccc1/C=C1\SC(=O)N(c2ccccc2)C1=O,-4.8,23.6,1.0,3.0,1.0,64.7*
C[C@H](NC(=O)c1ccccc1Cl)C(=O)NCCc1ccc(S(N)(=O)=O)cc1,-0.8,6.7,-1.1,1.5,-0.6,55.6*
Clc1nn2cnnc2c2ccccc12,-2.2,-5.1,4.2,6.2*,-0.2,-8.1
CCCNC(=O)c1cccc(Br)c1,0.5,-6.4,0.1,-1.1,2.3,-3.1
CC(Oc1ccc(Cl)cc1Cl)C(=O)NNC(=O)c1ccncc1 (stereo not given),3.3,-4.2,/,4.8*,-1.6,-20.3
CCOc1ccc(C2/C(=C(\O)c3ccc4c(c3)OCCO4)C(=O)C(=O)N2Cc2cccnc2)cc1OCC (stereo not given),3.3,-5.1,2.3,0.4,0.5,-8.2
CCCNC(=O)NC(=O)CN1C(=O)NC(C)(c2ccc3ccccc3c2)C1=O (stereo not given),2.5,24.1,-1.6,0.2,1.4,32.5
COc1cc(OC)cc(C(=O)Nc2c(F)cccc2F)c1,59.0*,-2.3,-0.2,0.2,0.2,-6.1
CC1Cc2ccccc2N1C(=O)CCn1cccn1 (stereo not given),4.9,7.9,3.4,0.4,1.1,13.1
O=C1CC(/C=C/c2ccc(Cl)cc2)=Nc2ccccc2N1,28.0,62.8,0.8,2.6,0.4,70.3*
O=c1[nH]c(CSc2ncnc3sccc23)nc2cc(C(F)(F)F)ccc12,14.7,0.6,4.0,-0.2,0.4,-11.9
SMILES,AHR act,HSF1 inh,HSP90 refold inh,NR0B1 inh,FXN GAA850 act,HSF-1 act
CC1CCC2(CC1)NC(=O)N(CC(=O)c1ccc(CNC(=O)C(C)(C)C)s1)C2=O (stereo not given),-0.3,/,/,-0.6,3.1,/
Cc1cc(C)c2oc(C(=O)N(Cc3ccccc3)c3ccccn3)cc(=O)c2c1,3.2,2.7,6.2,6.3*,-1.7,0.9
COCCN(Cc1ccccc1)C(=S)Nc1ccc(Cl)cc1,0.2,-54.2*,-2.0,-0.8,-0.9,-63.4
Cc1cc(C)c(C(N)=O)c(SCC(=O)c2cc(C)n(-c3cc(C)on3)c2C)n1,-5.1,/,/,-1.7,-1.9,/
COCCNC(=O)c1ccccc1NC(=O)c1ccccc1N(C)S(=O)(=O)c1ccc(C)cc1,4.4,/,1.9,-1.1,2.9,/
COc1ccc(OCCN(C)Cc2c(O)ccc3ccccc23)cc1,22.6,98.8,6.1,-1.2,1.0,130.0*
Cc1cc(N)n(-c2ccc(C(=O)O)cc2)n1,-1.2,-67.0*,7.2,0.2,0.9,-73.7
O=C(NC(=S)Nc1ccccc1N1CCN(C(=O)c2ccccc2)CC1)c1ccccc1F,1.7,-1.5,3.6,-0.7,1.7,2.0
COc1ccccc1NC(=O)N(C)C[C@H]1Oc2ncc(Br)cc2C(=O)N([C@H](C)CO)C[C@H]1C,/,/,/,4.7*,0.0,/
COc1ccc(C(=O)Nc2nccs2)cc1,2.8,18.6,3.4,5.7*,5.7,27.2
CC(=O)Nc1ccc(N=Nc2ccccc2)cc1,-2.3,22.3,-4.1,2.4,4.0,59.7*
NC(=O)c1c(NC(=O)c2ccco2)sc2c1CCC2,75.9*,24.7,-2.6,1.5,-3.0,40.3
COc1ccc(-c2nc(C3CCCCC3)no2)cc1OC,-2.5,36.2,-0.5,1.0,3.4,81.0*
COc1cc(OC)cc(-c2nnc(Sc3ccc(C=O)cc3[N+](=O)[O-])o2)c1,8.5,88.4,2.8,/,/,141.8*
CCn1c2ccccc2c2cc(NC(=O)CNCc3ccccc3OC)ccc21,25.2,1.4,0.9,-2.0,-6.2,2.4
COc1ccc(Nc2nc(N)nc(SCc3nnc(C)s3)n2)cc1,56.3*,9.3,-1.8,1.5,2.5,17.5
Cn1c(N)c(-c2nc3cccnc3n2C)sc1=S,51.2*,0.7,4.0,4.2*,1.1,21.3
C=CCc1cccc(/C=N/NC(=O)c2ccccc2OC)c1O,76.9*,17.1,0.4,-0.5,1.7,29.7
Cc1csc(NC(=O)c2cc3c(C)nn(Cc4ccccc4Cl)c3s2)n1,47.1*,5.1,-6.2,-1.5,1.3,6.3
O=C(CN1C(=O)NC2(CCCCCC2)C1=O)Nc1ccccc1[N+](=O)[O-],12.7,/,/,1.3,1.0,/
CC(=O)Nc1ccc(N2N=C(C)C(N=Nc3ccccc3)C2=O)cc1 (stereo not given),49.5*,13.6,-0.2,1.0,0.6,24.7
